Most compounds without a hit are left out; they make up all but 3.7% or so of the library.
tim10-1 inh: growth inhibitors of tim10-1 mutant yeast | S. cerevisiae tim10-1 ts strain growth, BacTiter-Glo, 24 h | inhibition, % at 20 µM | 330,000 tested, 2.2% active | AID 463190;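 active = inhibition of at least 40%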;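 also: mutant grown at 25 °C; 0% = DMSO wells with yeast and 100% = wells holding no yeast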
TIM10 inh: TIM10 yeast growth inhibition; S. cerevisiae TIM10 strain growth, BacTiter-Glo luminescence, 24 h; 330,000 tested, 1.4% active; inhibition, % at 10 µM; AID 463195;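 active = inhibition of 40% or more at the single tested concentration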;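 also: wild-type TIM10 isogenic control strain grown at permissive 25 °C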
PfHsp90 set2: reduces growth (ATP signal) of yeast expressing P. falciparum Hsp90. 310,000 tested, 0.32% active. AID 504621. S. cerevisiae expressing PfHsp90, BacTiter-Glo ATP, 48 h; yeast lacking PDR1 and PDR3 efflux regulators. inhibition, % at 9.4 µM;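 active = every replicate shows inhibition above about 80%, whatever the replicate mean, limit read from the data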;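 also: 0% = DMSO neutral controls and 100% = 20 µM radicicol positive controls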
NALP3 yeast inh: NALP3 inhibition in yeast. 330,000 tested, 0.39% active. Yeast reconstituted NLRP3/ASC/caspase-1, beta-gal luminescence, 24 h. AID 2825. inhibition, % at 10 µM;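 active = inhibition of 50% or more; inactive = inhibition below 50%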;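 also: plate controls were induced DMSO wells for no effect and uninduced yeast grown without galactose for full effect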
tim23-1 inh: growth inhibitors of tim23-1 mutant yeast. AID 463212. S. cerevisiae tim23-1 growth, BacTiter-Glo luminescence, 24 h. inhibition, % at 20 µM. 330,000 tested, 1.3% active;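 active = growth inhibition of the mutant yeast at or above 50%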;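 also: temperature-sensitive mutant grown at 25 °C; plate controls were DMSO-treated mutant yeast for no effect and medium wells lacking yeast for full effect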
* marks the source's active call; other numbers are inactive results; · = no result given.

SMILES	tim10-1 inh	TIM10 inh	PfHsp90 set2	NALP3 yeast inh	tim23-1 inh
COC(=O)c1ccc(N2C(=O)CC(N(C)Cc3ccccc3)C2=O)cc1 (stereo not given)	11	38	104*	22	22
NC(=S)N/N=C/c1coc2ccc(F)cc2c1=O	9	29	·	16	48
O=C(Oc1cccc2c(O)cccc12)c1ccco1	·	·	-5	·	·
Oc1ccc(Cl)cc1Sc1cc(Cl)ccc1O	·	·	102*	·	·
CC(=NNC(=S)N1CCN(C2CCCCCC2)CC1)c1ccccn1	·	·	103*	·	·
CC1=CC(=O)C(C(C)C)=C/C1=N/OS(=O)(=O)c1ccccc1	-140	25	110*	44	49
CCCCCCCCCCCCCC(=O)NO	·	·	107*	·	·
CC(C)C[C@H]1CNC(=S)N1CC1CCCN1C[C@H](CC(C)C)N1C[C@H](CC(C)C)N(CCc2ccccc2)C1=S (stereo not given in full)	·	·	-8	·	·
Oc1c(Cl)cc(Cl)c2cccnc12	·	·	107*	·	·
Nc1cc(-c2ccccc2)nn1S(=O)(=O)c1ccc(Br)cc1	24	2	-8	27	36
O=C1Nc2ccc(Br)cc2/C1=C/C(=O)c1ccccc1	·	·	106*	·	·
CC(NC(=O)c1ccc(Br)cc1)c1ccc2c(c1)CCCC2 (stereo not given)	1	-37	105*	32	-17
O=C(COC(=O)c1cccc2c1C(=O)c1ccccc1C2=O)NC1CCCCC1	24	18	-5	21	11
C/C(CC(=O)Nc1cc(C)ccn1)=N\NC(=O)c1cccc(C)c1O	19	-9	101*	6	2
COc1ccc(C(=O)NC2(C(F)(F)F)C(=O)N(Cc3ccco3)C3=C2C(=O)CC(C)(C)C3)cc1OC (stereo not given)	6	21	6	19	11
Cc1ccc(N(C(C)C(=O)NCc2ccncc2)S(C)(=O)=O)cc1C (stereo not given)	5	10	-16	6	-5
O=C1C2C3C=CC(C3)C2C(=O)N1CN(Cc1ccccc1)CN1C(=O)C2C3C=CC(C3)C2C1=O (stereo not given)	22	5	113*	-2	28
Cc1ccc2[nH]c(C(=O)NN=C3CCCCC3)c(-c3ccccc3)c2c1	33	14	·	-5	45
CC(C)Cn1c(=O)c(C(=O)Nc2ccncc2)c(O)c2ccccc21	-8	12	106*	18	14
CCOc1ccc(N2C(=O)CNC2=S)cc1	26	-21	·	7	5
CCOC(=O)c1ccc(N2C(=O)CC(N3CCC(O)(c4ccc(Cl)cc4)CC3)C2=O)cc1 (stereo not given)	29	34	101*	11	25
O=C1C=CC(=O)N1c1ccc2c(c1)Cc1cc(F)ccc1-2	·	·	116*	·	·
CCCCCCCCCCCCCCCC[N+](C)(C)Cc1ccc(F)cc1	·	·	115*	·	·
CC(=NNC(=S)N1CCN(c2ccccn2)CC1)c1ccccn1	·	·	0	·	·
N/C(=N\OC(=O)c1cccc2ccccc12)c1cccc([N+](=O)[O-])c1	33	6	-5	23	22
SMILES	tim10-1 inh	TIM10 inh	PfHsp90 set2	NALP3 yeast inh	tim23-1 inh
CCOc1ccccc1N1CCN(C(=O)c2cccc(-c3ccc(O)cc3)c2)CC1	1	18	104*	14	10
CCOC(=O)Cc1csc(NC(=O)c2cccc(OC)c2)n1	-18	11	-29	44	8
CCC(=O)NC(c1cccs1)c1ccc2cccnc2c1O (stereo not given)	22	39	114*	20	49
CC(SC(C)C(=O)NN=Cc1ccc(F)cc1)C(=O)NN=Cc1ccc(F)cc1 (stereo not given)	·	·	22	·	·
O=C1CC(N2CCN(S(=O)(=O)c3ccccc3F)CC2)C(=O)N1c1ccccc1Cl (stereo not given)	15	-2	5	-4	-2
O=C(/C=C/c1ccccc1)CCN1CCOCC1	·	·	107*	·	·
CC(=NNC(=S)N1CCN(c2ccccn2)CC1)c1nccs1	·	·	142*	·	·
COc1ccc(OC)c(NC(=O)Nc2ccc(O)c3ccccc23)c1	-2	1	108*	-4	-31
O=C(O)/C=C/c1cn(-c2ccccc2)nc1-c1cc2ccccc2o1	13	-20	90*	-2	42
O=C(O)c1ccc(Oc2nc3ccccc3s2)cc1	·	·	22	·	·
Cc1c(C=O)c2ccccn2c1C(=O)c1ccc(Cl)c([N+](=O)[O-])c1	-17	1	8	19	-6
COc1ccc(-n2nc3c(c2NC(=O)c2ccc4c(c2)OCO4)CS(=O)(=O)C3)cc1	-6	6	4	-2	-6
CC(=O)c1cccc(N(CC(=O)NC2CCCCC2)C(=O)CCC(=O)Nc2nc(C)cs2)c1	-14	4	-28	7	3
O=C(O)c1cc2c(ccc3ccccc32)oc1=O	1	0	-9	6	10
Oc1c(C(Nc2nccs2)c2ccc(C(F)(F)F)cc2)ccc2cccnc12 (stereo not given)	·	·	102*	·	·
CC(=O)c1ccc(S(=O)(=O)NCC(=O)N2CCN(C/C=C/c3ccccc3)CC2)cc1	-4	4	16	0	0
Cc1ccccc1N1CCN(CC(=O)Nc2ccccc2C(=O)NC2CC2)CC1	5	-2	-7	42	18
COCCNC(=O)/C(C#N)=C/c1ccc(SC)cc1	5	11	-4	17	-1
COc1ccc(-c2cc3ccccc3nc2N)cc1OC	6	14	6	32	8
CC(C)c1ccc(N(CC(=O)NCc2cccnc2)S(=O)(=O)c2ccccc2)cc1	12	-11	-62	15	18
COc1ccc(NC(=O)c2sc3ncnc(N4CCN(c5ccccn5)CC4)c3c2C)cc1Cl	16	-40	103*	20	11
CC(OC(=O)c1ccc(Cl)nc1)C(=O)NC(C)(C)C (stereo not given)	9	4	0	14	-4
COc1ccc(C2=CC3=C(Br)C(=O)C(C)(OC(=O)c4cccs4)C(=O)C3=CO2)cc1 (stereo not given)	20	-6	107*	-2	-4
COc1cc(/C=C2/SC(=S)N(Cc3ccccc3)C2=O)ccc1O	-1	16	-1	31	42
O=C(COc1cccc(C(F)(F)F)c1)NNC(=O)Cn1c(=O)cnc2ccccc21	-10	-4	·	5	-14
SMILES	tim10-1 inh	TIM10 inh	PfHsp90 set2	NALP3 yeast inh	tim23-1 inh
Cc1cc2c(cc1C)C(c1ccccc1F)CC(=O)N2 (stereo not given)	23	17	23	9	10
CC1CCN(C2CC(=O)N(c3ccc(Br)cc3Br)C2=O)CC1 (stereo not given)	27	29	107*	-5	30
O=[N+]([O-])c1cc(/C=N/O)ccc1Sc1ccccc1	-15	-60	-63	-2	-11
C=C1C(=O)C23CCC4C(C)(C(=O)OC)CCCC4(C)C2CCC1(O)C3 (stereo not given)	·	·	104*	·	·
O=c1c2ccccc2[nH]c(=S)n1CCCN1CCN(c2ccccc2F)CC1	31	5	-26	18	21
C[C@@]12C(=O)Nc3ccc(Cl)cc3C(=O)N1[C@H]1c3cc(Cl)ccc3OC[C@@H]1[C@@H]2c1ccccc1	20	22	-37	4	34
CC(C)CC(=O)/C(=C\c1ccc(Cl)cc1Cl)n1cncn1	·	·	129*	·	·
